# Test results as given in PubChem BioAssay.
# Where “and” joins values, the source holds several entries; their conditions need not be identical. Identical values can stand only once. Calls of active or inactive are those of the source.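 Rule for the calls, unless noted: active = mean z-score across replicates of 1.96 or higher in either the MELAS or the Rieske mutant cell line; inactive = the rest.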
# Tests used:
# [1] = test system: Hepatitis C virus NS3 helicase; assay: HCV NS3 helicase inhibitors, primary screen, biochemical, fluorescence polarization, NIH Clinical Collection (AID 743270; call rule not given here); details: NS3 helicase binding to Cy5-dT15 DNA, stronger effect = higher value, concentration not given here
# [2] = target: Single-stranded DNA-binding protein (Escherichia coli (strain K12)) (UniProt P0AGE0); assay: E. coli SSB displacement from DNA, counter-screen for HCV NS3 helicase inhibitor project, biochemical, fluorescence polarization, NIH Clinical Collection (AID 743271; in the data active = inhibition above about 28%); details: stronger effect = higher value, concentration not given here
# [3] = fluorescence interference in NS3h assay format, artefact control for HCV NS3 helicase inhibitor project, biochemical, NIH Clinical Collection (AID 743272; call rule not given here;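 note: HCV NS3 helicase with a Cy5 labelled single stranded DNA probe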); details: fluorescence interference counterscreen, stronger effect = lower value
# [4] = stimulators of nuclear beta-catenin in C2C12, primary screen, imaging, WNT3A-conditioned medium, mouse C2C12, NPC library (AID 1117326; in the data active = nuclear beta-catenin stimulation mostly above about 4.2%, no sharp cut-off; inactive = mostly below about 10%); details: stronger effect = higher value
# [5] = stimulators of insulin release from INS-1E, primary screen, cell-based, 5 mM glucose, NPC library (AID 1117329;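 active = compound raises insulin release from rat beta cells at 5 mM glucose, no numeric limit stated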); details: rat INS-1E insulin secretion, at 10 µM, stronger effect = higher value
# [6] = growth inhibition of GSK3B-pretreated HCT116 cells – cell-based, CellTiter-Glo, 0.2 to 20 µM (AID 1117336;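 active = compounds lowering colon cancer cell viability after pretreatment blocking the GSK3B kinase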); details: HCT116 viability after GSK3B inhibitor, at 20 µM, stronger effect = higher value
# [7] = inhibition of endothelial tube formation, primary screen, imaging, VEGF stimulated, CD31 staining, tube area, NPC library (AID 1117340;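 active = compound that reduces growth-factor-driven endothelial tube area in a mixed cell culture, no cutoff stated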); details: VEGF-stimulated ADSC/ECFC co-culture, at 10 µM, stronger effect = higher value
# [8] = glucagon-like peptide 1 release enhancers, primary assay, NCI-H716 cell line, NPC library (AID 1117341;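 active = compound raises GLP1 secretion from the human gut endocrine cells, with no numeric limit stated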); details: NCI-H716 cells, at 10 µM, stronger effect = higher value
# [9] = HCT116 colon cancer cell growth inhibition, primary screen, CellTiter-Glo luminescence, NPC library (AID 1117342;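 active = compounds that lower survival of HCT116 colon cancer cells in the luminescence readout, no numeric limit stated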); details: at 20 µM (top of the series)
# [10] = CellTiter-Glo luminescent readout of SW480 viability loss, NPC library primary (AID 1117343;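 active = compounds that lower viability of the colon cancer cells in the luminescence readout, with no numeric limit stated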); details: CellTiter-Glo luminescence; at 20 µM (top of the series)
# [11] = decreased DLD-1 cellular survival, CellTiter-Glo luminescent readout, NPC compound collection, primary HTS (AID 1117346;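 active = compounds that lower survival of DLD-1 colon cancer cells in the luminescence readout, no cutoff given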); details: DLD-1 viability, CellTiter-Glo luminescence; at 20 µM (top of the series)
# [12] = target: 6-phosphogluconate dehydrogenase, decarboxylating (Homo sapiens) (UniProt P52209); assay: 6PGD enzyme inhibitors, primary screen, biochemical, human, recombinant enzyme, NADPH absorbance (AID 1159550;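 active = at least 20% inhibition of 6-phosphogluconate dehydrogenase activity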); details: recombinant 6PGD, NADPH absorbance 341 nm; at 10 µM; stronger effect = higher value
# Sequence of 6-phosphogluconate dehydrogenase, decarboxylating (Homo sapiens) (P52209 whole entry, looked up): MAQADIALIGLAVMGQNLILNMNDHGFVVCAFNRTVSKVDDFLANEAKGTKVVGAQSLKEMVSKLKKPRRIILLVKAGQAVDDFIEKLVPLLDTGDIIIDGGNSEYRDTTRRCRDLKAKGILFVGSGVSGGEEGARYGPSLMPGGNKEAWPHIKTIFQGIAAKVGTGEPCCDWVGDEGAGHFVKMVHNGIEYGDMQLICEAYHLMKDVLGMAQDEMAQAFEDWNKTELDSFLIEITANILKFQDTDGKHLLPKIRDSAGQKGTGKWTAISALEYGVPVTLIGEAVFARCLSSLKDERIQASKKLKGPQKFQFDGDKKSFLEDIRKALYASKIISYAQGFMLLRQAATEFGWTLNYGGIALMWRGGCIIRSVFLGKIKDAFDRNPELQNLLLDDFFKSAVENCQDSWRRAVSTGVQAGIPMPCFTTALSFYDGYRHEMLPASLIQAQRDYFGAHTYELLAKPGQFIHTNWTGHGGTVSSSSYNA
# [13] = differential killing of epithelial or mesenchymal cells, primary screen, imaging, PC-3E GFP, TEM4-18 mCherry, co-culture (AID 1345086;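 active = compounds killing one labelled cell type while sparing the other, by normalised counts and ratio limits, not self-fluorescent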;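 for all read-outs here: cells exposed to compound for 72 h before imaging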;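 for red/green cell ratio (normalised): normalised mesenchymal count divided by normalised epithelial count so high means epithelial killing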); details: imaging cell counts, at 1 µM; for red/green cell ratio (normalised): actives lie on both sides, counts scaled to control wells, 1 = unselective
# [14] = survival rescue of mitochondrial mutant cells in low glucose, primary screen, MELAS cybrids, Rieske KO mouse fibroblasts, CellTiter-Glo (AID 1508586);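 note: z relative to plate mean and SD of compound and empty wells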
# [15] = target: NAD(+) hydrolase SARM1 (Homo sapiens) (UniProt Q6SZW1); assay: SARM1 TIR NADase inhibitors, cell lysate, NAD-Glo luminescence (AID 1508614;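 active = compound whose remaining NAD level is above about 45 nM, limit read from the data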;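 note: higher remaining NAD means stronger inhibition of SARM1 NADase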); details: SAM-TIR HEK293T lysate NADase, at 1 µM, stronger effect = higher value
# Sequence of NAD(+) hydrolase SARM1 (Homo sapiens) (Q6SZW1 whole entry, looked up, the tested form may be a part): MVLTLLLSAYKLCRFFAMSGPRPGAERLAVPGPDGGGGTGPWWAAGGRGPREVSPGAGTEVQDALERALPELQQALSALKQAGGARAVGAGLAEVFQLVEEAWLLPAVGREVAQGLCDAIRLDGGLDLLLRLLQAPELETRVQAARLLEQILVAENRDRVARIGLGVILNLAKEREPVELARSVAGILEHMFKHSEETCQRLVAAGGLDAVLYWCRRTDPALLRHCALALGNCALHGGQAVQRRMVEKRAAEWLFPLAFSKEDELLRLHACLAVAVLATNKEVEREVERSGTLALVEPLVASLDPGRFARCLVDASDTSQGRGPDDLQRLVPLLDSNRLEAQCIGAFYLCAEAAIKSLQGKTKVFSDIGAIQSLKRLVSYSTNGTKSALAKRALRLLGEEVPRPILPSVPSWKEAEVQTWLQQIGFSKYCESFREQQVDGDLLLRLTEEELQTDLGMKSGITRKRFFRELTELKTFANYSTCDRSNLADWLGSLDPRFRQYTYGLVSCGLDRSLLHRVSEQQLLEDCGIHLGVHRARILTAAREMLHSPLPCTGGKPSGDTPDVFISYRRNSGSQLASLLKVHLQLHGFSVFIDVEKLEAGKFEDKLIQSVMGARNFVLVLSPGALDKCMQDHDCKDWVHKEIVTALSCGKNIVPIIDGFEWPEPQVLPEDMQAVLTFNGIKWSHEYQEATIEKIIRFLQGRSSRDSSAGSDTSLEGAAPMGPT
# [16] = target: Mitogen-activated protein kinase 7 (Homo sapiens) (UniProt Q13164); assay: ERK5 transactivation activators in reporter cells, primary screen, cell-based, HTS (AID 1508626;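 active = luciferase signal above three times the same-plate solvent-only control wells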;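 note: luciferase driven by Gal4-ERK5 fusion binding five Gal4 sites before minimal TATA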); details: HeLa Gal4-ERK5 transactivation, 18 h, at 5 µM, stronger effect = higher value
# Sequence of Mitogen-activated protein kinase 7 (Homo sapiens) (Q13164 whole entry, looked up, the tested form may be a part): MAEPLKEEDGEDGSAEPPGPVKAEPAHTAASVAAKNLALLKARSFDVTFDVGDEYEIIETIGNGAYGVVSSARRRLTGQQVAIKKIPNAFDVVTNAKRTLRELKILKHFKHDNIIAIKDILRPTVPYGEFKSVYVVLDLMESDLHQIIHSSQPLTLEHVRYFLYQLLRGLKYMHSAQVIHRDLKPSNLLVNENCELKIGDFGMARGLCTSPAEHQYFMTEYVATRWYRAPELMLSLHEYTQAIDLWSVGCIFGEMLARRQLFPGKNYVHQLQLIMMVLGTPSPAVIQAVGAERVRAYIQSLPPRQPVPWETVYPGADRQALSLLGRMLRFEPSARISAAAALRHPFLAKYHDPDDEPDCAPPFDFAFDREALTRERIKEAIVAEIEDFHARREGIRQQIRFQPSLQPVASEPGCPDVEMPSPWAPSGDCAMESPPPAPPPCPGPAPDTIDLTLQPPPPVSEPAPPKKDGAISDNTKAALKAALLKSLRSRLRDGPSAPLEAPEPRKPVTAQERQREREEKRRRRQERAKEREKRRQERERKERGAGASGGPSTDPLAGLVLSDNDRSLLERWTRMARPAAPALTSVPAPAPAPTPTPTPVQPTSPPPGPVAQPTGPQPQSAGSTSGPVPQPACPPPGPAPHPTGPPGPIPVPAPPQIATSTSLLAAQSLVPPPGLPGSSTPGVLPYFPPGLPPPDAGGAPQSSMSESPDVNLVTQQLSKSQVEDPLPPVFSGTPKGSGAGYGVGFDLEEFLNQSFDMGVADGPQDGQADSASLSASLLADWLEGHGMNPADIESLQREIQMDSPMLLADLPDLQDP
# [17] = sensitizers of A549 cells to miR-34 induction, primary screen, imaging, A549 dox-inducible miR-34, nuclei and caspase counts (AID 1347080;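 active = compounds whose cell count with miR-34 switched on is under 0.7 times the count with it off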); details: A549 miR-34 inducible, Hoechst nuclei count, 48 h
# [18] = test system: F380Y; assay: modulators of BK channel variants, profiling panel, selectivity assay, cell-based, U2OS BacMam, thallium flux, beta subunits (AID 1259406;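 active = thallium flux through the channel raised or lowered by more than 3 SD from vehicle-only wells, actives on both sides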;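 note: initial slope of Thallos dye fluorescence rise after thallium is added; log ratio against the mean of 0.3% DMSO vehicle wells on the same plate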); details: at 30 µM
# [19] = test system: F380Y/beta2Delta; assay: as above; details: at 30 µM
# [20] = target: Calcium-activated potassium channel subunit alpha-1 (Homo sapiens) + Leucine-rich repeat-containing protein 26 (Homo sapiens) (UniProt Q12791+Q2I0M4); assay: as above; details: F380Y/Slo1WT/gamma1, at 30 µM
# Sequence of Calcium-activated potassium channel subunit alpha-1 (Homo sapiens) + Leucine-rich repeat-containing protein 26 (Homo sapiens) (Q2I0M4 whole entry, looked up, one chain of several): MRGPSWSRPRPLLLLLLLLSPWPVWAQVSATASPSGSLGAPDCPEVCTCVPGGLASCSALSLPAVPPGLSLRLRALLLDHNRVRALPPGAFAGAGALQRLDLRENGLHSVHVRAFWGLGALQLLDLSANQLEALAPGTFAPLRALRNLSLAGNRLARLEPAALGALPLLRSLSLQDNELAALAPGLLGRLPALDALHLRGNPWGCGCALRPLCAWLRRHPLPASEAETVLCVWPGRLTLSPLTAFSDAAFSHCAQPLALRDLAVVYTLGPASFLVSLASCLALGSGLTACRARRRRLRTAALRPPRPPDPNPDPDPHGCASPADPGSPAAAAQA
# [21] = measured here: epithelial PC-3E GFP cell survival
# [22] = measured here: mesenchymal TEM4-18 mCherry cell survival
# [23] = MELAS cybrid survival, CellTiter-Glo 48 h, stronger effect = higher value
# [24] = Rieske KO mouse fibroblast survival, CellTiter-Glo 72 h
compound,measurement,setting,value
CCOC(=O)N1CCC(=C2c3ccc(Cl)cc3CCc3cccnc32)CC1,inhibition,[1],-3.56% (inactive)
same,inhibition,[2],6.83% (inactive)
same,fluorescence ratio,[3],0.9 (inactive)
same,nuclear beta-catenin stimulation,[4]; at 10 µM,1.8% (inactive)
same,nuclear beta-catenin stimulation,"[4]; stimulation, at 2 µM",1%
same,insulin secretion stimulation,[5],6.9% (inactive)
same,viability decrease,[6],94.1% (active)
same,tube area decrease,[7],39.2% (inactive)
same,GLP1 secretion stimulation,[8],14.3% (inactive)
same,inhibition of viability,[9],98.8% (active)
same,viability decrease (inhibition),[10],94% (active)
same,viability decrease (inhibition),[11],97.2% (active)
same,inhibition,[12],4.3% (inactive)
same,red/green cell ratio (normalised),[13],1.35 (inactive)
same,normalised cell number,[13]; [21],0.99
same,normalised cell number,[13]; [22],1.34
same,z-score,[14]; [23],-0.418 (inactive) and -1.77 (inactive) and -2.01 (inactive)
same,z-score,[14]; [24],0.823 and 1.1 and 0.356
same,remaining NAD,[15],10 nM (inactive)
same,luciferase signal,[16],48 AU (inactive)
C#C[C@]1(O)CC[C@H]2[C@@H]3CCC4=Cc5oncc5C[C@]4(C)[C@H]3CC[C@@]21C,inhibition,[1],-3.18% (inactive)
same,inhibition,[2],4.1% (inactive)
same,fluorescence ratio,[3],1.01 (inactive)
same,nuclear beta-catenin stimulation,[4]; at 10 µM,-0.9% (inactive)
same,nuclear beta-catenin stimulation,"[4]; stimulation, at 2 µM",0%
same,insulin secretion stimulation,[5],1.9% (inactive)
same,viability decrease,[6],76.5% (active)
same,tube area decrease,[7],15% (inactive)
same,GLP1 secretion stimulation,[8],1.4% (inactive)
same,inhibition of viability,[9],82.4% (active)
same,viability decrease (inhibition),[10],84.4% (active)
same,viability decrease (inhibition),[11],75.7% (active)
same,inhibition,[12],14% (inactive)
same,fold change,"[17]; stronger effect = lower value, cell number ratio, induced over uninduced",0.976 (inactive) and 0.855 (inactive) and 0.842 (inactive)
same,fold change,[17]; measured here: relative caspase fold change +Dox/-Dox,3.35 and 1.24 and 1.49
same,cell count,"[17]; measured here: total cells with miR-34 induction, stronger effect = lower value",7160 and 7050 and 6060
same,cell count,[17]; measured here: total cells without miR-34 induction,7330 and 8240 and 7200
same,z-score,[14]; [23],-0.753 (inactive) and -0.503 (inactive)
same,z-score,[14]; [24],-0.343 and -0.0493
same,remaining NAD,[15],10 nM (inactive)
same,luciferase signal,[16],32 AU (inactive)
same,log fold change Tl+ flux,[18],-0.00831 (inactive)
same,log fold change Tl+ flux,[19],-0.066 (inactive)
same,log fold change Tl+ flux,[20],0.00932 (inactive)
O=C(c1ccccc1)c1ccc2n1CCC2C(=O)O (centres undefined),inhibition,[1],-2.77% (inactive)
same,inhibition,[2],-7.8% (inactive)
same,fluorescence ratio,[3],0.99 (inactive)
same,nuclear beta-catenin stimulation,[4]; at 10 µM,-0.4% (inactive)
same,nuclear beta-catenin stimulation,"[4]; stimulation, at 2 µM",-0.5%
same,insulin secretion stimulation,[5],0.8% (inactive)
same,viability decrease,[6],3.4% (inactive)
same,tube area decrease,[7],15.4% (inactive)
same,GLP1 secretion stimulation,[8],-3.6% (inactive)
same,inhibition of viability,[9],-1.1% (inactive)
same,viability decrease (inhibition),[10],1.1% (inactive)
same,viability decrease (inhibition),[11],11.4% (inactive)
same,inhibition,[12],6.58% (inactive)
same,red/green cell ratio (normalised),[13],1.03 (inactive)
same,normalised cell number,[13]; [21],1.2
same,normalised cell number,[13]; [22],1.24
same,z-score,[14]; [23],0.234 (inactive) and -0.244 (inactive) and -0.284 (inactive)
same,z-score,[14]; [24],-0.239 and 0.894 and -0.237
same,remaining NAD,[15],10 nM (inactive)
same,luciferase signal,[16],36 AU (inactive)
